GAA850 FXN act: activators of GAA850 frataxin (FXN) promoter; HEK293 lucGAA850 FXN promoter luciferase reporter, 24 h; percent of 10 µM SAHA response; activation, % at 6 µM; hit rate 0.56% among 360,000; AID 540364;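 active means activation above the average of all compounds screened plus 3 SD, cutoff fixed separately per campaign, cut at about 7.5% in these data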;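 further: 0% = DMSO wells and 100% = 10 µM SAHA wells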
HIV Env fusion: blocks HIV Env-driven cell-cell fusion | HeLa-JRFL Env/CEM21 cell fusion, luciferase | inhibition, % at 12.3 µM | hit rate 1.1% among 360,000;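 active means mean replicate inhibition score of at least 50 and every replicate individually at or above 50; inconclusive means only one of the two criteria met; inactive means mean below 50 and not all replicates reaching 50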;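 further: 0% = plate neutral controls and 100% = maraviroc near 300 nM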
CFTR F508del cor: CFTR F508del correction in bronchial cells | hit rate 0.36% among 350,000 | CFBE cells, YFP halide quenching; stimulated with forskolin plus potentiator P3; % fluorescence drop versus neutral controls | activity (quench increase), % at 7.58 µM | AID 720511;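 active means mean added fluorescence quench of at least 8% versus neutral control, with both replicates also reaching 8%; inconclusive means only one of the mean or replicate conditions met; inactive means mean below 8% and not both replicates reaching 8%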;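 further: cells transiently co-express mutant CFTR-F508del with the halide-sensitive YFP; corrector assay measuring rescue of mutant channel to the surface after 24 h compound exposure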
PAX8 reporter: PAX8 transcriptional activity inhibition; RMG-I TPO-luciferase reporter, SteadyGlo, 24 h; hit rate 1.2% among 360,000; inhibition, % at 12.6 µM;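 active means mean replicate inhibition at least 60% with every replicate also reaching 60%; inconclusive means only one of the two criteria is met; inactive means mean below 60% and not all replicates reaching 60%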;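 further: luciferase light reporting Pax8 driven TPO promoter activity; plate controls were median of neutral control wells for no effect and mitoxantrone controls for full effect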
EWS-Fli inh: inhibitors of EWS/Fli oncoprotein transcriptional activity; inhibition, % at 12.6 µM; hit rate 0.67% among 350,000; AID 651661; A673 NR0B1-luciferase reporter, viability-normalised;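 active means mean inhibition of at least 50% after viability correction, with every replicate also passing that limit; inconclusive means mean reaches 50% but only one of two replicates passes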;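 further: firefly luciferase signal divided by Alamar Blue viability fluorescence both relative to DMSO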
An asterisk follows results filed as active; [ ] = another dose, or the depositor's remark. In the library only some 2.5% were active in any assay of this set; here they are far more common.

What do the screens show for `Nc1ccc2c3c(cccc13)C(=O)N(c1ccccc1)C2=O`?
GAA850 FXN act: 1; HIV Env fusion: 22; CFTR F508del cor: 33*; PAX8 reporter: -3; EWS-Fli inh: -18

Results for CC(=O)NC(c1ccc(C)cc1)c1cc([N+](=O)[O-])c2cccnc2c1O (stereo not drawn) ?
GAA850 FXN act: -3; HIV Env fusion: 48*; CFTR F508del cor: 2; PAX8 reporter: 1; EWS-Fli inh: 0

How did O=C(CNc1ccc(F)cc1)c1ccccc1 do in these assays?
GAA850 FXN act: 7; HIV Env fusion: 106*; CFTR F508del cor: 3; PAX8 reporter: -175; EWS-Fli inh: -33

Results for COc1ccc(-c2cn[nH]c2-c2ccc(O)cc2O)cc1OC ?
GAA850 FXN act: 1; HIV Env fusion: 6; CFTR F508del cor: -1; PAX8 reporter: 2; EWS-Fli inh: 4

How did O=C(Nc1ccc(Cl)cc1)N[C@@H]1CC[C@H](CCNC(=O)c2cc(Cl)cc(Cl)c2)O[C@@H]1CO do in these assays?
CFTR F508del cor: -5; PAX8 reporter: 7; EWS-Fli inh: -4

How did O=S(=O)(NCCc1csc(-c2cccnc2)n1)c1ccc(Cl)s1 do in these assays?
GAA850 FXN act: 0; HIV Env fusion: 122*; CFTR F508del cor: -2; PAX8 reporter: 8; EWS-Fli inh: 14

Results for COc1ccc(CN(C)C[C@@H]2OCCCC[C@H](C)Oc3ccc(NC(=O)Nc4ccccc4)cc3C(=O)N([C@H](C)CO)C[C@H]2C)cc1 ?
HIV Env fusion: -37[16.7 µM]; CFTR F508del cor: -1; PAX8 reporter: -6; EWS-Fli inh: -10

What do the screens show for `CO[C@@H]1CN(C)C(=O)c2ccc(NC(C)=O)cc2OC[C@H](C)N(Cc2cc(F)ccc2F)C[C@@H]1C`?
CFTR F508del cor: 2; EWS-Fli inh: -3

How did CCN(CC)CCNc1ccc(CO)c2sc3ccccc3c(=O)c12 do in these assays?
GAA850 FXN act: -2; HIV Env fusion: -30; CFTR F508del cor: 5; PAX8 reporter: 20; EWS-Fli inh: 21

What do the screens show for `COc1ccc(CN(C)C[C@H]2OCCCC[C@H](C)Oc3ccc(NC(=O)Nc4c(C)noc4C)cc3C(=O)N([C@H](C)CO)C[C@@H]2C)cc1`?
HIV Env fusion: -9[16.7 µM]; CFTR F508del cor: 1; PAX8 reporter: 8; EWS-Fli inh: -8

How did O=c1c2ccccc2sc2ccc(NCCCN3CCOCC3)cc12 do in these assays?
GAA850 FXN act: 4; HIV Env fusion: 0; CFTR F508del cor: 0; PAX8 reporter: -190; EWS-Fli inh: -72

Results for Cc1ccccc1CC1(C)C(=O)Nc2ccc(S(=O)(=O)NC3CCCCC3)cc21 (stereo not drawn) ?
GAA850 FXN act: 2; HIV Env fusion: 17; CFTR F508del cor: -3; PAX8 reporter: 13; EWS-Fli inh: -5

What do the screens show for `CC(=O)Nc1ccc2c(c1)C(=O)N(C)[C@@H]1CC[C@H](CC(=O)NC3CCCCC3)O[C@@H]1CO2`?
HIV Env fusion: 2[16.7 µM]; CFTR F508del cor: 1; PAX8 reporter: -10; EWS-Fli inh: -4

Results for c1ccc(CC2CCN(c3ncnc4sccc34)CC2)cc1 ?
GAA850 FXN act: -5; HIV Env fusion: 31; CFTR F508del cor: 4; PAX8 reporter: 26; EWS-Fli inh: 21

Results for CC(CCc1ccccc1)NCC(O)c1ccc(O)c(C(N)=O)c1 (stereo not drawn) ?
GAA850 FXN act: -2; HIV Env fusion: -21; CFTR F508del cor: 3; PAX8 reporter: -11; EWS-Fli inh: -11

Results for COc1ccc(NC(=O)Nc2cccc3c2O[C@H](CN(C)C(=O)Nc2ccc(OC)cc2)[C@@H](C)CN([C@@H](C)CO)C3=O)cc1 ?
HIV Env fusion: -26[16.7 µM]; CFTR F508del cor: 5; PAX8 reporter: -8; EWS-Fli inh: -8

How did Cc1ccc(NC(=O)/C=C/c2ccc([N+](=O)[O-])s2)cc1 do in these assays?
GAA850 FXN act: 0; PAX8 reporter: 39

How did CCCC(=O)N1CC2(CCN(Cc3cccnc3)CC2)c2c([nH]c3cc(OC)ccc23)[C@H]1CO do in these assays?
CFTR F508del cor: 2; EWS-Fli inh: 6

How did COc1ccc(NC(=O)Nc2ccc3c(c2)C(=O)N([C@H](C)CO)C[C@H](C)[C@H](CN(C)S(=O)(=O)c2ccc(C)cc2)O3)cc1 do in these assays?
HIV Env fusion: 87*[16.7 µM]; CFTR F508del cor: 1; PAX8 reporter: 7; EWS-Fli inh: 14

What do the screens show for `O=C1C=C(c2ccc(F)cc2OCc2ccccc2)C[C@@H](c2ccc(Cl)cc2)C1`?
GAA850 FXN act: 1; HIV Env fusion: 76*; CFTR F508del cor: 2; PAX8 reporter: 15; EWS-Fli inh: 18

What do the screens show for `COC(=O)C1=C(C(=O)OC)[C@]2([C@H]3CCCCN[C@@H](Cc4ccccc4)C(=O)N3Cc3ccccc3)C=C[C@H]1O2`?
GAA850 FXN act: -4; HIV Env fusion: 65*; CFTR F508del cor: 0; PAX8 reporter: 74*; EWS-Fli inh: 19

How did COc1cc(SC)ccc1C(=O)N1CCN(c2ccccc2OC)CC1 do in these assays?
GAA850 FXN act: -4; HIV Env fusion: -125; CFTR F508del cor: 14*; PAX8 reporter: 17; EWS-Fli inh: inconclusive

What do the screens show for `CCS(=O)(=O)NCC[C@H]1CC[C@H](NC(=O)Nc2cc(Cl)cc(Cl)c2)[C@H](CO)O1`?
HIV Env fusion: -11[16.7 µM]; CFTR F508del cor: -3; PAX8 reporter: -2; EWS-Fli inh: -2

How did CCCCc1c(-c2ccc(OC)cc2)ncn1CCc1ccccc1OC do in these assays?
HIV Env fusion: 10; CFTR F508del cor: 1; PAX8 reporter: 8; EWS-Fli inh: 28

What do the screens show for `CCC(=O)NC(c1ccc(C)cc1)c1cc([N+](=O)[O-])c2cccnc2c1O` (stereo not drawn)?
GAA850 FXN act: 1; HIV Env fusion: 26; PAX8 reporter: 12

Results for CN(c1ccccc1)S(=O)(=O)c1ccc(NC(=O)c2nc(S(C)(=O)=O)ncc2Cl)cc1 ?
GAA850 FXN act: -14; HIV Env fusion: -26; CFTR F508del cor: 0; PAX8 reporter: 133*; EWS-Fli inh: 58*

Results for C[C@H]1CN([C@@H](C)CO)S(=O)(=O)c2ccc(C3=CCCC3)cc2O[C@@H]1CN(C)C(=O)c1cnccn1 ?
HIV Env fusion: -13[16.7 µM]; CFTR F508del cor: -2; PAX8 reporter: 0; EWS-Fli inh: -11

Results for CC(C)Oc1cc(NC(=O)CSCC(=O)Nc2cccc(C(F)(F)F)c2)c(Cl)cc1Cl ?
GAA850 FXN act: 1; HIV Env fusion: 62*

What do the screens show for `O=C(Cc1ccccc1)Nc1ncnc2c1C(c1ccccc1)c1c(ccc3ccccc13)O2` (stereo not drawn)?
GAA850 FXN act: 1; HIV Env fusion: 68*; CFTR F508del cor: -5; PAX8 reporter: inconclusive; EWS-Fli inh: 17

What do the screens show for `C[C@@H]1CN([C@H](C)CO)C(=O)c2cc(N(C)C)ccc2O[C@H]1CN(C)CC1CCCCC1`?
CFTR F508del cor: -1

How did Cc1ccc(S(=O)(=O)N2CCCCC2)cc1NC(=O)Cn1c(=O)cnc2ccccc21 do in these assays?
GAA850 FXN act: 7; HIV Env fusion: 59*; CFTR F508del cor: 3; PAX8 reporter: 0; EWS-Fli inh: -11

Compound activity deposited in PubChem BioAssay by several laboratories.
